15 molecules from PubChem BioAssay (Tox21) can be followed below.

Assay [1] in a line: qHTS RealTime-Glo MT Cell Viability Assay in HepG2 cells - 40 hour (AID 1224870). Also: nearly all actives have a fitted effect of over 50% in size. The gist of the method: (§1)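 Real-time viability: cells seeded at 600 per well together with NanoLuc and cell-permeant prosubstrate, compounds added after 5 h incubation. Luminescence tracked at 0, 8, 16, 24, 32 and 40 h of exposure.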
In general terms: Quantitative high-throughput screening tests each substance at several concentrations.

A short description of assay [2]: A CellTox Green Cytotoxicity Assay to monitor cytotoxicity in HEK293 cells - 40 hour (AID 1224871). Also: nearly all actives have a fitted effect of over 45% in size. The gist of the method:
(§2)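 HEK293 cells premixed with CellTox Green dye were seeded at 600 cells/well and left 5 h at 37 C/5% CO2 before pin transfer of 23 nL compound in DMSO. Fluorescence from dye bound to dead-cell DNA was read during 40 h treatment.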

Assay [3] is described as follows: qHTS RealTime-Glo MT Cell Viability Assay in HEK293 cells - 16 hour (AID 1224872). Also: nearly all actives have a fitted effect of over 50% in size. Also: potency is read from the fitted curve at half-maximal effect. The essentials: (§3)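 Luminescence generated by NanoLuc from substrate produced by living HEK293 cells served as the viability signal. Each value reflects the reading at its stated time point during continuous 40 h compound exposure at 37 C.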
Assay [4] in a line: qHTS RealTime-Glo MT Cell Viability Assay in HepG2 cells - 8 hour (AID 1224873). Also: nearly all actives have a fitted effect of over 55% in size. The essentials: as §1
Assay [5] is described as follows: qHTS RealTime-Glo MT Cell Viability Assay in HEK293 cells - 40 hour (AID 1224874). Also: nearly all actives have a fitted effect of over 50% in size. Also: potency is read from the fitted curve at half-maximal effect. The note with it: RealTime-Glo luminescence; max response: stronger effect = lower value. The gist of the method: (§4)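 HEK293 cells mixed with RealTime-Glo reagents (NanoLuc plus cell-permeant prosubstrate) at 600 cells/well, preincubated 5 h at 37 C/5% CO2, then given 23 nL compound in DMSO. Nonlytic luminescence from viable cells was read at 0, 8, 16, 24, 32 and 40 h.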

The nature of assay [6]: A CellTox Green Cytotoxicity Assay to monitor cytotoxicity in HEK293 cells - 24 hour (AID 1224875). Also: series mostly up to about 77 µM; nearly all actives have a fitted effect of over 45% in size. The essentials:
as §2

Assay [7] can be described thus: A CellTox Green Cytotoxicity Assay to monitor cytotoxicity in HepG2 cells - 16 hour (AID 1224876). Also: nearly all actives have a fitted effect of over 45% in size. The essentials:
(§5)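 HepG2 cells were seeded together with the CellTox Green dye at 600 cells/well, left 5 h at 37 C/5% CO2, then given compounds in DMSO. Fluorescence from dye bound to dead-cell DNA was read repeatedly over 40 h of treatment at 37 C.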

A short description of assay [8]: A CellTox Green Cytotoxicity Assay to monitor cytotoxicity in HepG2 cells - 24 hour (AID 1224878). Also: nearly all actives have a fitted effect of over 45% in size. Also: potency is read from the fitted curve at half-maximal effect. The essentials:
as §5

Assay [9] in a line: A CellTox Green Cytotoxicity Assay to monitor cytotoxicity in HepG2 cells - 40 hour (AID 1224879). Also: nearly all actives have a fitted effect of over 40% in size. Also: potency is read from the fitted curve at half-maximal effect. The gist of the method: as §5
Assay [10] can be described thus: qHTS RealTime-Glo MT Cell Viability Assay in HEK293 cells - 0 hour (AID 1224880). The essentials:
as §4

Assay [11] can be described thus: A CellTox Green Cytotoxicity Assay to monitor cytotoxicity in HEK293 cells - 32 hour (AID 1224881). Also: nearly all actives have a fitted effect of over 40% in size. The essentials:
as §2

Assay [12] in a line: A CellTox Green Cytotoxicity Assay to monitor cytotoxicity in HepG2 cells - 0 hour (AID 1224882). Also: nearly all actives have a fitted effect of over 35% in size. The essentials: as §5
A short description of assay [13]: A CellTox Green Cytotoxicity Assay to monitor cytotoxicity in HepG2 cells - 32 hour (AID 1224883). Also: nearly all actives have a fitted effect of over 50% in size. Also: potency is read from the fitted curve at half-maximal effect. The essentials:
as §5

Assay [14] can be described thus: A CellTox Green Cytotoxicity Assay to monitor cytotoxicity in HEK293 cells - 8 hour (AID 1224884). Also: nearly all actives have a fitted effect of over 35% in size. The essentials: as §2
A short description of assay [15]: qHTS RealTime-Glo MT Cell Viability Assay in HepG2 cells - 16 hour (AID 1224885). Also: nearly all actives have a fitted effect of over 50% in size. The essentials: (§6)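 Tox21 10K library screened in qHTS format on HepG2 cells carrying RealTime-Glo reagents. Compounds were added after a 5 h preincubation, and the luminescent signal from continuous culture was measured repeatedly during 40 h treatment.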
A short description of assay [16]: qHTS RealTime-Glo MT Cell Viability Assay in HEK293 cells - 8 hour (AID 1224887). Also: nearly all actives have a fitted effect of over 50% in size. Also: potency is read from the fitted curve at half-maximal effect. The essentials:
as §4

Assay [17] in a line: A CellTox Green Cytotoxicity Assay to monitor cytotoxicity in HEK293 cells - 16 hour (AID 1224888). Also: nearly all actives have a fitted effect of over 35% in size. The essentials: as §2
The nature of assay [18]: qHTS RealTime-Glo MT Cell Viability Assay in HepG2 cells - 0 hour (AID 1224889). Also: nearly all actives have a fitted effect of over 50% in size. The essentials:
as §6

Assay [19] can be described thus: qHTS RealTime-Glo MT Cell Viability Assay in HEK293 cells - 24 hour (AID 1224886). Also: nearly all actives have a fitted effect of over 50% in size. Also: potency is read from the fitted curve at half-maximal effect. The essentials:
as §3

A short description of assay [20]: qHTS RealTime-Glo MT Cell Viability Assay in HepG2 cells - 32 hour (AID 1224877). Also: nearly all actives have a fitted effect of over 55% in size. The essentials:
as §6

Results filed as inconclusive are left out. Where a structure was tested more than once in an assay, its records may differ in their call. Active and inactive are the calls of the source. Calls follow the shape of the dose curve; as a rule, active = well fitted curve in the direction sought with a large enough effect in the repeat runs; inconclusive = weak or mixed curves; inactive = no such curve, though single readings can be large; an effect the other way counts as inactive or inconclusive.
% is scaled to controls: 0 for no effect and ±100 for the full control effect.

Regarding `CCN(CC)CCOCCOC(=O)C1(c2ccccc2)CCCC1`, the Potency result in assay [1], in assay [2], in assay [3], in assay [4], in assay [6] and in assay [7] was “inactive” each time. In addition, the Potency entry in [8], in assay [9], in assay [10], in [11], in assay [12] and in assay [13] was “inactive” in each case. The Potency result in assay [14], in assay [15], in [16], in assay [17] and in [18] was “inactive” throughout. Also, in assay [5], the max response is -9.14% (inactive).

Regarding `O=C(O)CNC(=O)c1ccc([N+](=O)[O-])cc1`, the Potency result in assay [1], in assay [2], in assay [3], in [4], in assay [6] and in assay [7] was “inactive” throughout. In addition, the Potency result in assay [8], in [9], in assay [10], in assay [11], in assay [12] and in assay [13] was “inactive” in each case. Further, the Potency result in [14], in assay [15], in assay [19], in [16], in assay [17] and in assay [18] was “inactive” each time. Further, the max response in [5] was -0.136% (inactive).

As to `O=C(CCCN1CCC(O)(c2cccc(C(F)(F)F)c2)CC1)c1ccc(F)cc1`, the Potency result in assay [1], in assay [2], in assay [4], in assay [7], in assay [20] and in assay [10] was “inactive” in each case. Besides, the Potency result in [11], in [12], in assay [14], in assay [15], in assay [17] and in assay [18] was “inactive” throughout. Besides, the Potency in [3] was 19 µM (active); in assay [5] it was 21.3 µM (active); in [19] it was 16.9 µM (active); in assay [16], 15.1 µM (active).

For the molecule `CCSC(=O)N(CC(C)C)CC(C)C`, the Potency entry in assay [1], in [2], in assay [3], in [4], in [6] and in [7] was “inactive” each time. Also, the Potency entry in assay [8], in assay [9], in [10], in [11], in [12] and in assay [13] was “inactive” in each case. The Potency entry in assay [14], in assay [15], in [19], in assay [16], in [17] and in [18] was “inactive” throughout. The max response in assay [5] was 5.8% (inactive).

On to `CCCCNC(=O)NCCCC`, for which the Potency entry in assay [1], in assay [2], in [3], in [4], in assay [7] and in [20] was “inactive” throughout. Moreover, the Potency result in assay [8], in [9], in assay [10], in assay [12], in [13] and in assay [14] was “inactive” in each case. Also, the Potency result in [15], in [16], in assay [17] and in assay [18] was “inactive” in each case. Also, in assay [5], the max response is -3.77% (inactive).

Consider `CCOC(=O)Nc1ccc(NCc2ccc(F)cc2)nc1N`, for which the Potency result in assay [1], in [2], in assay [3], in assay [4], in assay [7] and in assay [20] was “inactive” each time. Further, the Potency entry in [8], in assay [9], in assay [10], in assay [11], in [12] and in [13] was “inactive” each time. Besides, the Potency result in [14], in assay [15], in assay [19], in assay [16], in [17] and in [18] was “inactive” each time. Also, the max response in assay [5] was -2.14% (inactive).

Take `CCOC(=O)[C@H](CCc1ccccc1)N[C@@H](C)C(=O)N1[C@H](C(=O)O)C[C@@H]2CCC[C@@H]21`: the Potency entry in assay [1], in [2], in assay [3], in assay [4], in [7] and in [20] was “inactive” in each case. Also, the Potency entry in assay [9], in [10], in assay [11], in [12], in [13] and in [14] was “inactive” in each case. Further, the Potency result in [15], in assay [19], in [16], in assay [17] and in [18] was “inactive” throughout. In addition, the max response in assay [5] was 6.09% (inactive).

On to `C1OCOCO1`, for which the Potency entry in assay [1], in [2], in [3], in assay [4], in [6] and in [7] was “inactive” in each case. The Potency entry in assay [8], in assay [9], in [10], in assay [12], in assay [13] and in assay [14] was “inactive” throughout. For the same molecule, the Potency result in assay [15], in assay [19], in [16], in assay [17] and in assay [18] was “inactive” in each case. Further, the max response in assay [5] was 2.99% (inactive).

Turning to `CN1CCN(c2cc3c(cc2F)c(=O)c(C(=O)O)cn3-c2ccc(F)cc2)CC1`, the Potency entry in [1], in assay [2], in assay [3], in assay [4], in assay [6] and in [7] was “inactive” throughout. For the same molecule, the Potency result in [8], in assay [9], in assay [10], in assay [11], in assay [12] and in assay [13] was “inactive” throughout. For the same molecule, the Potency result in assay [14], in assay [15], in assay [19], in [16], in [17] and in [18] was “inactive” each time. Also, the max response in [5] is -0.934% (inactive).

`Cc1ccc(=O)n(-c2ccccc2)c1`: the Potency result in assay [1], in [2], in assay [3], in assay [4], in [6] and in assay [7] was “inactive” each time. The Potency entry in assay [8], in [9], in assay [10], in assay [11], in assay [12] and in assay [13] was “inactive” throughout. Besides, the Potency entry in assay [14], in assay [15], in [19], in [16], in assay [17] and in assay [18] was “inactive” each time. Also, the max response in [5] was 1.08% (inactive).

Consider `CC(C)=CCCC(C)CC(=O)O` (stereo not drawn), for which the Potency entry in assay [1], in [2], in assay [3], in assay [4], in assay [6] and in [7] was “inactive” throughout. The Potency result in assay [20], in assay [8], in assay [9], in [10], in assay [11] and in assay [12] was “inactive” in each case. Further, the Potency entry in assay [13], in assay [14], in assay [15], in [19], in [16] and in assay [17] was “inactive” in each case. The Potency result in assay [18] was “inactive”.

Turning to `CCOC(=O)CCC(C)=O`, the Potency entry in [1], in assay [2], in assay [3], in assay [4], in assay [6] and in assay [7] was “inactive” throughout. The Potency entry in assay [20], in assay [9], in assay [10], in [11], in assay [12] and in assay [13] was “inactive” each time. For the same molecule, the Potency result in assay [14], in [19], in assay [16], in assay [17] and in assay [18] was “inactive” throughout.

Consider `CC(C)NCC(O)c1ccc(NS(C)(=O)=O)cc1` (stereo not drawn), for which the Potency entry in assay [1], in [2], in assay [3], in assay [4], in [6] and in assay [7] was “inactive” each time. Moreover, the Potency result in assay [20], in assay [8], in [9], in assay [10], in assay [12] and in [13] was “inactive” throughout. In addition, the Potency result in [14], in [15], in assay [19], in [16], in assay [17] and in [18] was “inactive” throughout.

Turning to `CCCCOCCOCCOCc1cc2c(cc1CCC)OCO2`, the Potency entry in assay [1], in assay [2], in assay [3], in [4], in [6] and in assay [7] was “inactive” each time. The Potency result in assay [20], in assay [10], in assay [11], in [12], in assay [14] and in [15] was “inactive” throughout. Moreover, the Potency result in [16], in assay [17] and in [18] was “inactive” in each case. For the same molecule, the Potency is 22.1 µM (active) and inactive in assay [8]; 22.1 µM (active) and inactive in assay [9]; 22.1 µM (active) and inactive in assay [13].

Regarding `O=C(O)CCCl`, the Potency result in assay [1], in [2], in assay [3], in assay [6], in assay [7] and in [20] was “inactive” each time. For the same molecule, the Potency result in assay [8], in assay [9], in [10], in [11], in assay [12] and in [13] was “inactive” in each case. For the same molecule, the Potency result in [14], in assay [15], in [19], in assay [16], in assay [17] and in [18] was “inactive” throughout. Further, the max response in assay [5] is 13% (inactive).
